Reference: PubChem BioAssay (NCI)
“And” between values parts separate entries of the source, which are not always exact repeats. Equal entries are not always repeated. About 83,000 compounds went through this panel and 20% of them were active in at least one assay; those are over-represented in the sample as a whole.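 Assay: single dose, 48 h. Readout: percent growth (0 = no net growth; negative = cell death). Active: <10.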 The source made the active and inactive calls.

Tests used:
Test in all cases: NCI-60 one-dose screen, 48 h (100 = growth as untreated, 0 = no growth, -100 = all killed)
Details in all cases: 10 µM unless noted
SK-MEL-2 melanoma = tested on: SK-MEL-2 melanoma
EKVX NSCLC = tested on: EKVX NSCLC
SN12C renal = tested on: SN12C renal
UO-31 renal = tested on: UO-31 renal
TK-10 renal = tested on: TK-10 renal
CAKI-1 renal = tested on: CAKI-1 renal
A498 renal = tested on: A498 renal
CCRF-CEM leukemia = tested on: CCRF-CEM leukemia
MOLT-4 leukemia = tested on: MOLT-4 leukemia
ACHN renal = tested on: ACHN renal

Measured: growth

OCCCc1ccccc1
inactive: SK-MEL-2 melanoma 106% | EKVX NSCLC 110% | SN12C renal 96.5% | UO-31 renal 72.6% | TK-10 renal 108% | CAKI-1 renal 104% | A498 renal 110% | CCRF-CEM leukemia 108%

COC(=O)C(Cc1cn(C(C)=O)c2ccccc12)P(=O)(OC)OC (stereo not given)
inactive: SK-MEL-2 melanoma 102% | EKVX NSCLC 90.6% | SN12C renal 97.7% | UO-31 renal 74.8% | TK-10 renal 100% | CAKI-1 renal 102% | A498 renal 115% | CCRF-CEM leukemia 110% | MOLT-4 leukemia 108%

CN(C)c1ccc(C(=N)c2ccc(N(C)C)cc2)cc1
22.1% (inactive) and 3.75% (active): SK-MEL-2 melanoma
15.2% (inactive) and -1.88% (active): A498 renal
inactive: EKVX NSCLC 58% and 48.4% | SN12C renal 40.8% and 42.4% | UO-31 renal 50.1% and 37.5% | TK-10 renal 37% and 67% | CAKI-1 renal 30.8% and 19% | CCRF-CEM leukemia 33.5% | MOLT-4 leukemia 29.2% and 16.8%

CCOC(=O)c1ccc(C(=N)N)cc1
inactive: SK-MEL-2 melanoma 113% | EKVX NSCLC 103% | SN12C renal 117% | UO-31 renal 91.8% | TK-10 renal 105% | CAKI-1 renal 97.6% | A498 renal 98.6% | CCRF-CEM leukemia 103%

COC(=O)c1nc(=S)[nH]c(C(=O)OC)c1C(=O)c1ccccc1
inactive: SK-MEL-2 melanoma 104% | EKVX NSCLC 107% | SN12C renal 99.2% | UO-31 renal 85.3% | TK-10 renal 113% | CAKI-1 renal 87% | A498 renal 114% | CCRF-CEM leukemia 103% | MOLT-4 leukemia 112%

CCOC(=O)c1ccc(N2C(=O)C(Cl)(c3ccccc3)C2c2ccco2)cc1 (stereo not given)
inactive: SK-MEL-2 melanoma 98.7% | EKVX NSCLC 61.2% | SN12C renal 95% | UO-31 renal 70.8% | TK-10 renal 106% | CAKI-1 renal 71.7% | A498 renal 88.8% | CCRF-CEM leukemia 62.3% | MOLT-4 leukemia 59.9%

CCOC(=O)NC(N)=O
inactive: SK-MEL-2 melanoma 98.7% and 126% | SN12C renal 103% and 98.1% | UO-31 renal 86.6% and 95.3% | TK-10 renal 88.4% | ACHN renal 100% and 103% | CAKI-1 renal 99.1% and 101% | A498 renal 101% and 104% | CCRF-CEM leukemia 99.2% and 99.3% | MOLT-4 leukemia 97.2% and 106%

CC(=O)C[n+]1ccccc1Sc1ccc(Cl)cc1
inactive: SK-MEL-2 melanoma 132% | EKVX NSCLC 103% | SN12C renal 49.5% | UO-31 renal 60.5% | TK-10 renal 104% | CAKI-1 renal 90.9% | A498 renal 76.4% | MOLT-4 leukemia 18.9%
active: CCRF-CEM leukemia -9.4%

CC(C)(C)OC(=O)NCCc1ccc(N)cc1
inactive: SK-MEL-2 melanoma 86.1% | EKVX NSCLC 101% | SN12C renal 91.8% | UO-31 renal 72% | TK-10 renal 92.7% | CAKI-1 renal 98.2% | A498 renal 92.5% | CCRF-CEM leukemia 85.5%

CN(C)C(=S)N(C)C
inactive: SK-MEL-2 melanoma 104% | EKVX NSCLC 127% | SN12C renal 104% | UO-31 renal 98.4% | TK-10 renal 99.2% | CAKI-1 renal 98.6% | A498 renal 120% | CCRF-CEM leukemia 97.5% | MOLT-4 leukemia 109%

Cc1ccc([N+](=O)[O-])cc1Br
inactive: SK-MEL-2 melanoma 95.6% | EKVX NSCLC 101% | SN12C renal 98.2% | UO-31 renal 92.1% | TK-10 renal 97.1% | CAKI-1 renal 101% | A498 renal 88.5% | CCRF-CEM leukemia 105% | MOLT-4 leukemia 81.7%

Nc1ccc(Cl)c(S(=O)(=O)O)c1
inactive: SK-MEL-2 melanoma 88.2% | EKVX NSCLC 106% | SN12C renal 96.6% | UO-31 renal 77.9% | TK-10 renal 98.5% | CAKI-1 renal 95.2% | A498 renal 84% | CCRF-CEM leukemia 106%

CCCCC/C(C)=N\NC(N)=S
inactive: SK-MEL-2 melanoma 103% | EKVX NSCLC 55.4% | SN12C renal 84.4% | UO-31 renal 61.8% | TK-10 renal 100% | CAKI-1 renal 95.2% | A498 renal 84.7% | CCRF-CEM leukemia 41.1% | MOLT-4 leukemia 57.2%

Cc1ccc2cccc([N+](=O)[O-])c2n1
inactive: SK-MEL-2 melanoma 104% and 111% | EKVX NSCLC 114% | SN12C renal 98.8% and 100% | UO-31 renal 88.3% and 73.6% | TK-10 renal 109% and 111% | ACHN renal 105% and 96.9% | CAKI-1 renal 96.5% and 95.6% | A498 renal 117% and 109% | CCRF-CEM leukemia 108% and 95.3% | MOLT-4 leukemia 88.5% and 89.3%

COCCNC(C)=O
inactive: SK-MEL-2 melanoma 105% | EKVX NSCLC 105% | SN12C renal 97.7% | UO-31 renal 98.2% | TK-10 renal 102% | CAKI-1 renal 98.5% | A498 renal 89.6% | CCRF-CEM leukemia 113% | MOLT-4 leukemia 119%

C/C(CC(C)C)=N/NC(N)=S
inactive: SK-MEL-2 melanoma 107% | EKVX NSCLC 59.6% | SN12C renal 87.2% | UO-31 renal 62.1% | TK-10 renal 105% | CAKI-1 renal 104% | A498 renal 87.6% | CCRF-CEM leukemia 43.8% | MOLT-4 leukemia 52.1%

OC(CC(c1ccccc1)c1cccc2ccccc12)(c1ccccc1)c1ccccc1 (stereo not given)
inactive: SK-MEL-2 melanoma 77.9% and 74.5% | EKVX NSCLC 79.8% and 54.9% | SN12C renal 91.3% and 84.9% | UO-31 renal 70.2% and 57.4% | TK-10 renal 75.9% and 82.7% | CAKI-1 renal 64.6% and 57% | A498 renal 73.4% and 89.7% | CCRF-CEM leukemia 38.5% and 83.4% | MOLT-4 leukemia 77.3% and 52.7%

CCOC(C)=N
inactive: SK-MEL-2 melanoma 110% | EKVX NSCLC 134% | SN12C renal 105% | UO-31 renal 107% | TK-10 renal 107% | CAKI-1 renal 108% | A498 renal 120% | CCRF-CEM leukemia 98.6% | MOLT-4 leukemia 94.6%

CN(C=O)c1ccccc1
inactive: SK-MEL-2 melanoma 103% | EKVX NSCLC 86.6% | SN12C renal 93.3% | UO-31 renal 65.5% | TK-10 renal 121% | CAKI-1 renal 88.2% | A498 renal 98% | CCRF-CEM leukemia 95.7% | MOLT-4 leukemia 97.5%

NCCCCCC(=O)O
inactive: SK-MEL-2 melanoma 110% [middle of 4 runs] | EKVX NSCLC 109% [middle of 4 runs] | SN12C renal 107% [middle of 4 runs] | UO-31 renal 89.3% [middle of 4 runs] | TK-10 renal 115% and 104% and 98.9% | ACHN renal 103% [middle of 4 runs] | CAKI-1 renal 94% [middle of 4 runs] | CCRF-CEM leukemia 101% and 90.4% and 108% | MOLT-4 leukemia 105% and 88.6% and 108%

CC(C)(C(=O)c1cccnc1)c1cccnc1
inactive: SK-MEL-2 melanoma 101% and 99.7% | EKVX NSCLC 102% and 124% | SN12C renal 96.1% and 113% | UO-31 renal 77.5% and 93.4% | TK-10 renal 103% and 110% | CAKI-1 renal 98.5% and 109% | A498 renal 73.3% and 130% | CCRF-CEM leukemia 91.8% | MOLT-4 leukemia 96.3% and 126%

CC1(CO)CCCC1NCCNC1CCCC1(C)CO (stereo not given)
inactive: SK-MEL-2 melanoma 89.9% and 110% | EKVX NSCLC 101% | SN12C renal 98% and 103% | UO-31 renal 105% and 86% | TK-10 renal 108% | CAKI-1 renal 99.5% and 92.3% | A498 renal 102% and 111% | CCRF-CEM leukemia 99.6% | MOLT-4 leukemia 115% and 104%

Cc1nc2c(=O)[nH]c(=S)[nH]c2[nH]c1=O
inactive: SK-MEL-2 melanoma 102% and 114% | EKVX NSCLC 102% and 109% | SN12C renal 102% and 97.1% | UO-31 renal 93.8% and 87.3% | TK-10 renal 106% and 119% | ACHN renal 103% and 97.6% | CAKI-1 renal 94.4% and 93.9% | A498 renal 97.5% and 97.3% | CCRF-CEM leukemia 101% and 104% | MOLT-4 leukemia 100% and 103%
